Results filed as inconclusive are left out. Activity calls are given as the source filed them. Calls follow the shape of the dose curve; as a rule, active = well fitted inhibition curve with a large enough effect; inconclusive = small, poorly fitted or top-dose-only effect; inactive = no such curve, though single readings can be large or run the other way.
Experiment: qHTS Screen of the MIPE 4.0 Collection Against Ewings Sarcoma (EW8) (AID 1259255); also: nearly all actives have a fitted effect of over 35% in size
Conditions: EW8 Ewing sarcoma viability, CellTiter-Glo, 48 h; series mostly up to 45.8 µM
Text: There is a large unmet medical need for treatments for Ewing sarcoma, a pediatric sarcoma. We sought to identify compounds that inhibited Ewing sarcoma cells in vitro with the goal to then test promising drugs in two drug combinations in vitro to look for synergistic drug combinations. Promising combinations would then proceed to additional validation, including in vivo testing.
Using the NCATS developed oncology compound library called the Mechanism of Interrogation Plate (MIPE), four Ewing sarcoma cell lines were evaluated (TC32, TC71, RDES, EW8). Compounds, in a 12-point titration series, were incubated with cells for 48 hours and the read out was cell viability (CellTiter-Glo from Promega). These initial experiments were used to select appropriate concentrations of each single agent for subsequent two-drug matrix combinations such that the concentrations in the matrices would span both activity and non-activity.
Cells, in the log phase of growth, were seeded in 5 uL of RPMI plus 5% FBS, […] L-glutamine, 100 U/ml penicillin and 100 ug/ml streptomycin into 1536-well solid-bottom white tissue culture treated Greiner Bio One Plates (789173-F) using a MultiDrop Combi (Thermofisher Scientific) dispenser and a small sterile cassette. One column was media alone to be used as a :"no cells" control. The plates were then covered with sterilized stainless steel gasketed lids from Kalypsys. After allowing cells to attach for 4 hours, 23 nL of test compound or control (negative control DMSO and positive control 9.2 uM Bortezomib-final) were added from a 1536-well polypropylene compound source plate to each well using a 1536 head pin tool from Kalypsys. Cells were then incubated for 48 hours at 37C, 95% relative humidity and 5% CO2. After 48 hours, plates were removed from the incubator and 3 uL of CellTiter-Glo (Promega) was added using an Aurora Flying Reagent Dispenser Bioraptor. Plates were incubated at room temperature for 10 minutes prior to reading the luminescence on the Viewlux (PerkinElmer). The relative luciferase units are used to calculate the percent activity using the activity of DMSO in the cells and no cells columns for normalization of no inhibition and full inhibition respectively.
Potency is read from the fitted curve at half-maximal effect.

SMILES	Potency
Cc1ccc(-c2ncn(-c3ccc(Nc4nccc(-c5cccc(N6CCOCC6)c5)n4)cc3)n2)cn1	0.0935 µM (active)
CC(=O)c1c(C)c2cnc(Nc3ccc(N4CCNCC4)cn3)nc2n(C2CCCC2)c1=O	20.9 µM (active)
CC[C@@H]1C(=O)N(C)c2cnc(Nc3ccc(C(=O)NC4CCN(C)CC4)cc3OC)nc2N1C1CCCC1	0.0372 µM (active)
C[C@@]12O[C@@H](C[C@]1(O)CO)n1c3ccccc3c3c4c(c5c6ccccc6n2c5c31)CNC4=O	0.296 µM (active)
Cc1cc(Nc2cc(CN3CCOCC3)c3nc(C)c(Cc4ccc(Cl)cc4F)n3n2)n[nH]1	3.32 µM (active)
CCOc1ccccc1OCCNC(C)Cc1ccc(OC)c(S(N)(=O)=O)c1 (stereo not given)	inactive
CC1(C)O[C@@H]2C[C@@H]3[C@H]4C[C@@H](F)C5=CC(=O)C=C[C@]5(C)[C@@]4(F)[C@@H](O)C[C@]3(C)[C@]2(C(=O)CO)O1	inactive
COC(=O)Nc1nc2ccc(C(=O)c3ccc(F)cc3)cc2[nH]1	0.662 µM (active)
CN(C)CC(C)(C)CNc1nn2c(-c3ccccc3)nnc2cc1C1CCC1	0.469 µM (active)
N#CCNC(=O)c1ccc(-c2ccnc(Nc3ccc(N4CCOCC4)cc3)n2)cc1	13.2 µM (active)
C[C@@H]1CN(CC(=O)Nc2ccc3c(c2)Cc2cccc(-c4cc(=O)cc(N5CCOCC5)o4)c2S3)C[C@H](C)O1	23.5 µM (active)
Cc1cnc(Nc2ccc(F)cc2Cl)nc1-c1c[nH]c(C(=O)N[C@H](CO)c2cccc(Cl)c2)c1	20.9 µM (active)
CCC[C@H](NC(=O)C(C#N)=Cc1cccc(Br)n1)c1ccccc1	6.62 µM (active)
COc1cc(Nc2ncc(F)c(Nc3ccc4c(n3)N(COP(=O)(O)O)C(=O)C(C)(C)O4)n2)cc(OC)c1OC	7.43 µM (active)
CC(C)c1cc(-c2n[nH]c(=O)n2-c2ccc3c(ccn3C)c2)c(O)cc1O	0.0662 µM (active)
O=C(O)c1ccc2c(c1)nc(Nc1cccc(Cl)c1)c1ccncc12	7.43 µM (active)
CC(C)c1ccc(Cn2ccc3c4c(N)nc(NC5CC5)nc4ccc32)cc1	3.32 µM (active)
O=C(C=Cc1cccnc1)NCCCCC1CCN(C(=O)c2ccccc2)CC1	0.0074 µM (active)
Cc1nc2cnc3ccc(C#Cc4cccnc4)cc3c2n1-c1ccc(C(C)(C)C#N)cc1	0.118 µM (active)
CCN1CCN(Cc2ccc(-c3cc4c(N[C@H](C)c5ccccc5)ncnc4[nH]3)cc2)CC1	0.0332 µM (active)

SMILES	Potency
Cc1nc(N)ncc1-c1nc(N2CCOCC2)c2sc(C(C)(C)O)cc2n1	6.62 µM (active)
CCCCCN(CCC12CC3CC(CC(C3)C1)C2)C(=O)NCCCc1ccncc1	18.7 µM (active)
Cc1c(Cn2c(C)nc3c(C(=O)O)cc(N4CCOCC4)cc32)cccc1C(F)(F)F	11.8 µM (active)
CC(=O)OCC(=O)[C@@]1(O)[C@H](C)C[C@H]2[C@@H]3C=C(C)C4=Cc5c(cnn5-c5ccccc5)C[C@]4(C)[C@@H]3[C@@H](O)C[C@@]21C	7.43 µM (active)
COc1cc2c(Oc3ccc(-c4cnc(Nc5ccc(F)cc5)n(C)c4=O)cc3F)ccnc2cc1OCCCN1CCOCC1	18.7 µM (active)
C=CC(=O)Nc1cccc(Oc2nc(Nc3ccc(N4CCN(C)CC4)cc3)ncc2Cl)c1	2.64 µM (active)
CNC(=O)CN1CCC(Oc2cc3c(Nc4cccc(Cl)c4F)ncnc3cc2OC)CC1	0.105 µM (active)
OCc1ccc(-c2ccc(-c3ccc(CO)s3)o2)s1	0.0074 µM (active)
COCCn1c2c([n+](Cc3cnccn3)c1C)C(=O)c1ccccc1C2=O	0.0047 µM (active)
CC(C)c1nn(-c2c(Cl)cccc2Cl)c2nc(Cc3ccc(OCCO)cc3)[nH]c(=O)c12	0.148 µM (active)
CC(C)CC(=O)Nc1n[nH]c2c1CN(C(=O)C1CCN(C)CC1)C2(C)C	1.32 µM (active)
O=c1c2ccccc2nc2n1CCc1c-2[nH]c2ccccc12	inactive
NC(=O)c1cccc2cn(-c3ccc([C@@H]4CCCNC4)cc3)nc12	7.43 µM (active)
CC1(C)OC2=C(C(=O)c3ccccc3C2=O)[C@H](NCc2ccccc2)[C@H]1O	2.96 µM (active)
Cc1ccc2nc(NC(=O)CSc3nc4c(c(=O)n3-c3ccccc3)SCC4)sc2c1	16.6 µM (active)
CC1(O)CC(c2nc(-c3ccc4ccc(-c5ccccc5)nc4c3)c3c(N)nccn23)C1 (stereo not given)	13.2 µM (active)
Cn1c(CNc2ccc(C(=N)N)cc2)nc2cc(C(=O)N(CCC(=O)O)c3ccccn3)ccc21	inactive
CN1CCC(CNc2ccc3ncc(-c4cccc(OC(F)(F)F)c4)n3n2)CC1	10.5 µM (active)
C[C@H]1C[C@@H]2[C@@H]([C@@H](O)C[C@@]3(C)[C@H]2CC[C@]3(O)C(=O)CO)[C@@]2(C)C=CC(=O)C=C12	inactive
CCn1cc(-c2ccnc3[nH]c(-c4cccc(CN(C)C)c4)cc23)c(-c2ccc(NC(=O)N(C)C)cc2)n1	0.0469 µM (active)
